The supplement of paper PMC8877412
± gives the uncertainty stated by the source.

Tested on: NCC-PMP1-C1
Assay: cell viability relative to DMSO control; higher = less growth inhibition
Conditions: 10 µM; 72 h
Experimental: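 NCC-PMP1-C1 pseudomyxoma peritonei cells were seeded in 384-well plates coated with Matrigel and MEF (1e4 cells). Viability was read after 72 h by CCK-8 and expressed as % of the DMSO control, mean ± SD of duplicates.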

Structure (SMILES)	cell viability [%]
C[C@H](NC(=O)Cc1cc(F)cc(F)c1)C(=O)N[C@H](C(=O)OC(C)(C)C)c1ccccc1	96.2 ± 2.6
C=CC(=O)Nc1cccc(Nc2nc(Nc3ccc(N4CCN(C(C)=O)CC4)cc3OC)ncc2C(F)(F)F)c1 [Rociletinib (CO-1686, AVL-301)]	57.8 ± 3.1
COc1cc(Nc2ncc(F)c(Nc3ccc4c(n3)N(COP(=O)(O)O)C(=O)C(C)(C)O4)n2)cc(OC)c1OC [Fostamatinib (R788)]	4.92 ± 3.4
Nc1nc(Cl)nc2c1ncn2[C@@H]1O[C@H](CO)[C@@H](O)[C@@H]1F [Clofarabine]	112 ± 5.7
O=C(O)CCCN1CCC(O[C@@H](c2ccc(Cl)cc2)c2ccccn2)CC1 [Bepotastine Besilate]	2.73 ± 16
O=C(O)C1(C(=O)O)CCC1.[NH2-].[NH2-].[Pt+2] [Carboplatin]	61.9 ± 9.4
CS(=O)(=O)c1ccc(C(=O)Nc2ccc(Cl)c(-c3ccccn3)c2)c(Cl)c1 [Vismodegib (GDC-0449)]	90.5 ± 3.3
CCN(CC)CCNC(=O)c1c(C)[nH]c(/C=C2\C(=O)Nc3ccc(F)cc32)c1C [Sunitinib Malate]	50.6 ± 16
COC(=O)C1=C(C#N)NC(C)=C(C(=O)OC(C)C)C1c1cccc([N+](=O)[O-])c1 (stereo unspecified) [Nilvadipine]	82.8 ± 3.3
C[C@]1(O)C[C@@H](c2nc(-c3ccc4ccc(-c5ccccc5)nc4c3)c3c(N)nccn32)C1 [Linsitinib (OSI-906)]	58.9 ± 2.1
CC[C@H]1OC(=O)[C@H](C)[C@@H](O[C@H]2C[C@@](C)(OC)[C@@H](O)[C@H](C)O2)[C@H](C)[C@@H](O[C@@H]2O[C@H](C)C[C@H](N(C)C)[C@H]2O)[C@](C)(O)C[C@@H](C)CN(C)[C@H](C)[C@@H](O)[C@]1(C)O [Azithromycin]	123 ± 2.7
